# High-throughput results as filed in PubChem.
# Pol beta inh: inhibitors of human DNA polymerase beta; P06746; Pol beta primer extension/strand displacement, fluorescence kinetic; Potency, µM (top dose mostly 114 µM), without a hit: top-dose activity change, negative = inhibition, usual class: inhibitors; 1.3% of 340,000 active; further: potency means the concentration at half of the fitted maximal effect; on the % scale 0 is the no-effect control and ±100 the full control effect
#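 Preincubation: enzyme (10 nM) with compound, 15 min, RT. Reaction: substrate added to 50 nM final. Reads: 0 and 10 min. Analysis: normalized, Hill fit.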
# PI5P4K alpha inh: blocks human PI5P4K alpha kinase activity; AID 652105; P48426; max response, %; PI5P4Kalpha enzyme, ADP-Glo luminescence, 60 min; stronger effect = lower value; 1.2% of 330,000 active; active means max response of -50% or lower; inconclusive means between -30% and -50%; inactive means -30% or higher; further: value at the top dose of about 77 µM; on the % scale 0 is the no-effect control and ±100 the full control effect
#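 Compounds were pin-transferred onto PI5P4Kalpha and substrate in HEPES pH 7.4 buffer with EGTA, CHAPS and 5% DMSO. ATP (5 microM final) started the reaction, which ran 60 minutes at room temperature before ADP-Glo detection.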
# WRN helicase inh: blocks human WRN helicase; 0.46% of 360,000 active; Potency, µM (titrated, usually from 114 µM), inactives show at the top dose activity change, negative = inhibition, hits mostly inhibitors; Q14191; WRN helicase unwinding, fluorescent forked duplex, kinetic; AID 651768; further: potency means the concentration at half of the fitted maximal effect; on the % scale 0 is the no-effect control and ±100 the full control effect; nearly all actives have a fitted effect of over 55% in size
#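 Primary qHTS, 1536-well format. 20 nM WRN + compound, 15 min RT; start with 100 nM forked fluorophore/quencher duplex, 2 mM ATP (final); kinetic read ex 525/em 598 nm.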
# POLI inh: inhibitors of human DNA polymerase iota | Q9UNA4 | Pol iota fluorescent replication assay, 10 min | Potency, µM (highest dose often 115 µM), for inactives: at the highest dose activity, negative = inhibition, actives largely listed as inhibitors | 1% of 390,000 active | AID 588590; further: potency means the concentration at half of the fitted maximal effect
#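 Fluorescent replication assay read twice, at 0 min and 10 min after adding 50 nM (final) substrate. Enzyme (10 nM) and compounds were first incubated 15 min at room temperature; enzyme-free buffer wells were negative controls.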
# POLH inh: inhibitors of human DNA polymerase eta. Q9Y253. recombinant Pol eta, fluorescent DNA replication assay. Potency, µM (titrated, usually from 114 µM), inactives show at the top dose activity change, negative = inhibition, hits mostly inhibitors. 1.2% of 390,000 active. AID 588591; further: potency means the concentration at half of the fitted maximal effect; on the % scale 0 is the no-effect control and ±100 the full control effect
# Target sequence (Q9Y253 whole entry, looked up): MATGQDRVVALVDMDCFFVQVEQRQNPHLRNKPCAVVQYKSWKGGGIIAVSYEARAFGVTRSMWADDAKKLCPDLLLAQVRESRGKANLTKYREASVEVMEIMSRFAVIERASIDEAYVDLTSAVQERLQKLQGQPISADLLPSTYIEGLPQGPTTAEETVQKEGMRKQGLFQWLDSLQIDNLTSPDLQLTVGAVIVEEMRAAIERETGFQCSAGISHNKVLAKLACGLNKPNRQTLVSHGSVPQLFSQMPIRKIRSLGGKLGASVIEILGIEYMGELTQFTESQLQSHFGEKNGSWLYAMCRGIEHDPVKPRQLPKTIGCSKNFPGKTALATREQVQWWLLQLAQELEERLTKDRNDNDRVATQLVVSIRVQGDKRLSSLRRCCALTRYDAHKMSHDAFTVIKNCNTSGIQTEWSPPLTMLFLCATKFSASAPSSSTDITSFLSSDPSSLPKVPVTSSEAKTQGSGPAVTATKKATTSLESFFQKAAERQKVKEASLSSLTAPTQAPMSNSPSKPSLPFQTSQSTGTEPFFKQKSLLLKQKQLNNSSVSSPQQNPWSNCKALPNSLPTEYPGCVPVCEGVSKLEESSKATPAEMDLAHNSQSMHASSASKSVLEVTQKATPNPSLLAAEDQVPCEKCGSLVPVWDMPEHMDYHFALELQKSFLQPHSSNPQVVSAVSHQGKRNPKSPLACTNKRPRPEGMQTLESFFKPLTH
#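 Pol eta (10 nM) was preincubated with compounds for 15 min at room temperature, after which fluorescent replication substrate (50 nM final) was added to start the reaction. Fluorescence was read kinetically at 0 and 10 min.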
# Pol kappa inh: DNA polymerase kappa (human) inhibition; Potency, µM (series often up to 107 µM), for inactives: top-dose activity, negative = inhibition, actives largely listed as inhibitors; purified Pol kappa, fluorescent DNA synthesis assay, 10 min; 0.53% of 400,000 active; Q9UBT6; AID 588579; further: potency means the concentration at half of the fitted maximal effect; on the % scale 0 is the no-effect control and ±100 the full control effect
#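 First, compounds were pin-transferred onto 10 nM Pol kappa. After 15 min at room temperature, substrate was added to 50 nM final. Fluorescence was then measured kinetically at 0 and 10 min.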
# * = called active by the depositor; ? = inconclusive; . = no result shown; ! = not confirmed by another sample; [ ] = dose if it differs, or a comment. Compounds with a hit are over-represented: about 2.8% of the library has one in this group of screens. Unless noted, the call rests on the fitted dose curve; in most records, active means well fitted curve in the direction sought with a large enough effect; inconclusive means small, poorly fitted or top-dose-only effect, or another doubt; inactive means no such curve, though single readings can be large; an effect the other way counts as inactive or inconclusive.
SMILES,Pol beta inh,PI5P4K alpha inh,WRN helicase inh,POLI inh,POLH inh,Pol kappa inh
Cc1ccc(NC(=O)Cn2c(O)c(N=NC(N)=O)c3ccccc32)cc1,-4%,-1,-19%,47%,-21%,4%
CC1(C)CC(=O)C(N=Nc2cc(C(F)(F)F)ccc2Cl)=C(O)C1,-1%,4,3%,15%,-16%,6%
COc1ccc(-c2cc3nc(C)cc(-c4ccc(OC)cc4)n3n2)cc1,11%,16,-3%,0%,-16%,-8%
O=C(COc1ccccc1F)Nc1ccc(-c2nc3ccccc3s2)cc1,45µM*,.,.,14%,-21%,-13%
Cc1ccc(CSC2=Nc3ccccc3C3=NC(CC(=O)NCc4ccco4)C(=O)N23)cc1 (stereo not drawn),25µM*,?,-20%,?,?,?
CCn1c(SCC(=O)Nc2ccc3c(c2)c2ccccc2n3CC)nnc1-c1ccco1,2%,.,185%,?,25µM*,35µM*
O=C(O)COc1cccc(NC(=O)c2ccccc2)c1,2%,.,-3%[57.1 µM],?,79µM*,-3%
COc1ccc(C(=O)Nc2cccc3cccnc23)cc1OC,24%,.,0%,5%[58.9 µM],-8%,-10%
CCN(c1ccccc1)S(=O)(=O)c1ccc2[nH]cc(C(=O)NCCOC)c(=O)c2c1,-13%,-10,-11%,-18%,?,-30%
O=S1(=O)CCOCCCN1Cc1ccc(F)cc1,.,.,.,10%,.,-1%
COc1cc(C(CCN2CCCC2)c2c(OC)cc(OC)c3ccc(=O)oc23)cc(OC)c1OC (stereo not drawn),-28%,-2,6%,26%,-14%,10%
O=C(NCCCN1CCN(c2ccc(F)cc2)CC1)Nc1ccccc1Cl,16%,.,.,-13%,-7%,-3%
COCc1ccc(CN2CCc3c([nH]c4ccccc34)C2C(C)(C)C)o1 (stereo not drawn),20µM*,6,-11%,-10%,-10%,-19%
CN1CCc2cccc3c2C1Cc1ccc(O)c(O)c1-3 (stereo not drawn),-12%[57.1 µM],-29,-1%,14µM*!,-2%[57.1 µM],1%[60.1 µM]
O=C1c2c(O)cc(O)cc2O[C@H](c2ccc(O)cc2)[C@H]1O,.,-17,2%,-15%,-12%,8%
CC(=O)Nc1ccc(S(=O)(=O)NC(CC(=O)N(C)Cc2ccccc2)C(C)C)cc1 (stereo not drawn),12%,-53*,-17%,12%,-11%,-4%
CC(Oc1cc2oc(=O)cc(-c3ccccc3)c2cc1Cl)C(=O)NCC1CCC(C(=O)O)CC1 (stereo not drawn),19%,-1,1%,-18%,-6%,15%
Cc1ccc(-c2nn(-c3ccccc3)cc2C=C2SC(=S)N(CCS(=O)(=O)O)C2=O)cc1,.,-89*,20µM*,.,.,.
COc1ccc(NC(=O)c2ccc3c(c2)C(=O)N(Cc2ccncc2)C3=O)cc1S(N)(=O)=O,.,-2,?,32µM*,?,-10%
O=C1C(O)=C(O)C(=O)c2ccccc21,.,-6,5%,7.9µM*,32µM*,-14%
COc1ccc(/C=C/c2ccc(=O)n(Cc3ccccc3)n2)cc1,-6%,-51*,-15%,63%,-10%,-7%
CCOC(=O)C1CCN(Cc2cc(=O)n3c(-c4ccccc4)csc3n2)CC1,-9%,2,2%,?,9%,-22%
CC(C)CCN1C(=O)c2ccc(C(=O)Nc3ccc(O)cc3C(=O)O)cc2C1=O,37%,-27,-11%,19%,-11%,-15%
Nc1ccc(/C=C2\C=Cc3ccccc32)cc1,.,.,.,10%,.,-8%
CN(CCN1CCOCC1)Cc1nc(-c2ccccc2)no1,-7%,9,-12%,35%,-16%,5%
SMILES,Pol beta inh,PI5P4K alpha inh,WRN helicase inh,POLI inh,POLH inh,Pol kappa inh
Cc1cccc(-c2n[nH]c(=S)n2/N=C/c2ccco2)c1,-1%,4,1%,18%,20%,2%
CC(C)c1c(O)nc(SCC(=O)N2CCCCC2)[nH]c1=O,-17%,-4,11%,6%,-6%,-5%[60.1 µM]
COc1ccc(-c2[nH]c(-c3ccccc3)nc2SCC(=O)NCc2ccco2)cc1OC,40µM*,-11,-17%,?,?,-24%
CSc1cccc(NC(=O)C2CC(=O)N(Cc3ccccc3)C2)c1 (stereo not drawn),20%,1,4%,14%,-22%,0%
Cc1ccccc1NC(=O)c1c(C)[nH]c(=S)c(C#N)c1-c1ccco1,-27%,-63*,0%,?,-9%,-8%
CCOC(=O)C1=C(CN2CCN(c3ccc(Cl)cc3)CC2)NC(=O)NC1c1ccc(F)cc1 (stereo not drawn),3%,.,.,11%,-14%,-2%
O=S(c1ccccc1O)S(=O)c1ccccc1O (stereo not drawn),.,-83*,14µM*,13µM*,22µM*,?
N=C1/C(=C/c2coc3ccccc3c2=O)C(=O)N=C2SC(c3ccco3)=NN12,-112%,-78*,40µM*,?,3.2µM*,?
O=C(CSc1nnc(NC(=O)c2ccccc2Cl)s1)Nc1ccc2c(c1)oc1ccccc12,32µM*,.,.,.,.,.
COc1ccc(NS(=O)(=O)c2ccc(C)c(C(=O)O)c2)cc1,45µM*,.,-6%[11.6 µM],?,79µM*,-10%
COC(=O)C1=C(C)N(CCCC(=O)O)C(=O)NC1c1cccs1 (stereo not drawn),26%,-73*,7%,12%,-7%,8%
COC/C=C/C1=CC2=CC(=O)C(C)(OC(=O)c3cnc4ccccc4n3)C(=O)C2=CN1CC(C)C (stereo not drawn),.,-4,-11%,?,25µM*,?
CN(c1ccccc1)S(=O)(=O)c1ccc2c(c1)oc(=O)n2C,14%,1,-3%[57.1 µM],23%,-21%,-5%
CSc1nsc(SCC(=O)Nc2ccc(C(=O)O)cc2)n1,-21%,-51*,1%,-3%,-3%,1%
Cc1ccc(/C=C/C(=O)OCC(=O)NC(=O)NCc2ccco2)cc1,.,?,-4%[11.6 µM],?,50µM*,-45%
O=C1N=C(N2CCCC2)S/C1=C\c1cn[nH]c1-c1ccccc1,32%,.,.,.,.,.
O=[N+]([O-])c1cccc(C=Nc2cccc3ccccc23)c1O,0%,?,-4%[57.1 µM],39%,-9%,-14%
